Compound activity (PubChem)
Hits are enriched below; roughly 1.4% of the tested compounds scored in any of these assays.
Mtb MbtI inh – MbtI salicylate synthase inhibitors, primary screen, biochemical, fluorescence intensity; 100,000 tested, 0.89% active; purified MbtI enzyme, fluorescence intensity read-out; inhibition, % (no concentration beside the values); AID 493033, 2011; P9WFX0; in the data active means inhibition mostly above about 56%, no sharp cut-off; inactive means mostly below about 77%
Polio RdRp inh – poliovirus RdRp elongation inhibitors, primary screen, biochemical, fluorescence polarization, total intensity; 150,000 tested, 0.66% active; poliovirus polymerase elongation; active compounds read low; % elongation, % (compound at 16.7 µg/mL); Genome polyprotein (Poliovirus type 1 (strain Mahoney)), P03300; in the data active means % elongation below about 90%
AID504770 – growth inhibition of E. coli YBA685, primary screen, V. cholerae RctB inhibitors. 130,000 tested, 0.27% active. E. coli YBA685 rctB-dependent plasmid, OD600 growth, 3 h; active compounds read low. z-score (test concentration not listed); in the data active means z-score below about -2, passing the limit was not always enough
Mtb MenB inh – M. tuberculosis MenB inhibitors, primary screen, biochemical, absorbance | 1,4-dihydroxy-2-naphthoyl-CoA synthase (Mycobacterium tuberculosis (strain ATCC 25618 / … | MenB enzyme assay, absorbance read-out | inhibition, % (concentration not given with the values) | 100,000 tested, 0.43% active | AID 540299, 2011; in the data active means inhibition above about 21%, passing the limit was not always enough
Target sequence (P9WNP5 whole entry, looked up): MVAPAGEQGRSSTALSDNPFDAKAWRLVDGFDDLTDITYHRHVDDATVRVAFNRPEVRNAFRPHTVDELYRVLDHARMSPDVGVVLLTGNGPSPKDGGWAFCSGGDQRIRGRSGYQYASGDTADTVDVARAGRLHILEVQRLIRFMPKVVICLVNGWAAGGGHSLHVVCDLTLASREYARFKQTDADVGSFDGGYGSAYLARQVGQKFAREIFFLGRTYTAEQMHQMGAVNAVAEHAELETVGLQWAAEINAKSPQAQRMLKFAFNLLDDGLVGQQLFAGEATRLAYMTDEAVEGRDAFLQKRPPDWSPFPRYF
A number is an active result; 0 = inactive; - = no result shown.

SMILES	Mtb MbtI inh	Polio RdRp inh	AID504770	Mtb MenB inh
O=S1OCC(COc2cccc3ccccc23)O1 (stereo not drawn)	-	76	0	0
Cc1ccc2c(c1)C(C(=O)O)=Cc1ccccc1O2	0	0	0	0
O=c1cc(-c2ccccc2)nc(Nc2nc3ccccc3o2)[nH]1	0	68	0	0
Cc1cc(C)c(C(=O)O)c(=O)[nH]1	0	0	0	0
CC(=O)Nc1ccc(/C=N/O)cc1	0	0	0	0
CSc1[nH]c(=O)[nH]c(=O)c1C#N	0	0	0	0
Cc1ccc(-c2nc(I)ccc2O)cc1	0	0	0	38.6
CCCSc1nc2ccc(S(=O)(=O)N3CCOCC3)cc2[nH]1	93	64	0	0
CN(C)c1ccc(P(=O)(OC2CCCCC2)C(O)c2ccccc2)cc1 (stereo not drawn)	-	-	0	-
CC(C)c1ccccc1NN	-	79.0	0	0
N#Cc1cc(Sc2nc3ccccc3s2)c(-n2nnc3ccccc32)cc1C#N	0	0	0	0
O=c1cnnc(N2CCCCC2)[nH]1	0	0	0	0
COc1cc2c(cc1OC)CN(c1ccc3ccccc3n1)CC2	0	89.0	0	0
CC(=O)Nc1c2c(nn1-c1ccccc1)CS(=O)(=O)C2	0	0	0	0
COC(=O)c1c(NC(=O)Cc2cccs2)sc2c1CCCC2	0	0	0	39
Cc1ccccc1-n1nc2c(c1NC(=O)c1ccc(S(=O)(=O)N3CCOCC3)cc1)CS(=O)C2 (stereo not drawn)	0	0	0	0
O=c1c2ccccc2nc(-c2ccco2)n1-c1nccs1	0	0	0	41.6
O=C(O)Cn1c2c(c3ccccc31)CSc1ccc(Cl)cc1-2	96	0	0	0
CCCc1n[nH]c(=S)s1	89	87	0	0
CCC(=O)Nc1c(C(=O)N2CCOCC2)oc2ccccc12	0	0	0	0
O=C1CCCC2=C1C1(O)C(=O)c3ccccc3C1(O)O2 (stereo not drawn)	0	78.0	0	0
O=C(COC(=O)c1ccc2c(c1)NC(=O)CS2)NCc1cccs1	0	11.0	0	0
CC1=CC(=C2C(=O)NC(=S)NC2=O)C=C(C)N1Cc1ccco1	0	0	0	0
CN(C)S(=O)(=O)c1cccc(C(=O)N=C=S)c1	96	70	0	0
Cc1ccccc1CN1C(=O)C(O)(CC(=O)c2ccc3c(c2)CCCC3)c2ccccc21 (stereo not drawn)	0	0	0	0
SMILES	Mtb MbtI inh	Polio RdRp inh	AID504770	Mtb MenB inh
O=c1oc2c3c(ccc2c2ccccc12)OCN(Cc1ccc(Cl)cc1)C3	-	88.0	-	-
CC1(C)CC(=O)C=C(Nc2ccccc2F)C1	0	0	-2.5	0
COc1cccc(N2C(=O)/C(=C/C=C/c3ccco3)C(=O)NC2=S)c1	101	0	0	0
Cc1ccc(Sc2c(O)c3ccccc3oc2=O)cc1	0	0	0	-
CCOC(=O)c1c(NC(=O)c2noc3c2CC(C(C)(C)C)CC3)sc2c1CCCC2 (stereo not drawn)	-	76	-	-
c1ccc(-c2nn3c(-c4ccccc4)nnc3s2)cc1	0	0	0	0
CCN(Cc1nc(-c2ccc(C)cc2)no1)C(=O)Nc1ccccc1OC	0	0	0	0
O=c1oc(C23CC4CC(CC(C4)C2)C3)ns1	-	73	0	0
O=C(CC1OC(=O)c2ccccc21)c1ccc(Cl)s1 (stereo not drawn)	0	85.0	0	0
COC(=O)c1cc2c(ccn2-c2ccc(F)cc2)n1CC(=O)c1ccc(OC)cc1	0	0	0	0
O=C1C=CC(=O)N1c1ccccc1F	100	0	-4.7	0
CC1(C)CC(NC(=O)CCc2ccccc2)CC(C)(C)N1	0	0	0	39
O=C(CSc1cccc[n+]1[O-])c1ccccc1F	0	0	0	0
COC(=O)c1ccc(C(=O)OC)c(NC(=O)c2cc3nc(-c4ccc(C)cc4)cc(C(F)(F)F)n3n2)c1	-	0	-	-
CCc1ccc(OC(=O)CSc2nnc(-c3ccc4c(c3)OCO4)o2)cc1	-	0	-	-
O=C1C(Sc2ncn[nH]2)=C/C(=N/S(=O)(=O)c2cccs2)c2ccccc21	0	87	0	0
CN(CCOc1ccc(Cl)cc1)Cn1nnc2ccccc2c1=O	0	0	0	0
COc1ccc(/C=C/c2onc3ccccc23)cc1	-	-	0	-
O=C(Nc1ccccc1-c1nc2ccccc2s1)C1CCCN1S(=O)(=O)c1cccs1 (stereo not drawn)	0	0	0	0
CC1CCC(N(C)C(=O)COC(=O)c2ccc(-n3cncn3)cc2)CC1 (stereo not drawn)	0	0	0	0
CCn1c(C(=O)OC)cc2c1ccn2-c1ccc(F)cc1	0	0	0	32
Cc1ccc(Nc2nn3c(=O)c4ccccc4nc3s2)cc1	0	0	0	0
Cc1cc(NC(=O)C2c3ccccc3C(=O)N(CC(C)C)C2c2cccs2)no1 (stereo not drawn)	0	0	0	0
CC(C)Cn1cc(C(=O)N2CCN(c3ccccc3F)CC2)c2c3ccccc3n(C)c2c1=O	0	0	0	0
O=C(NCn1nnc(-c2ccncc2)n1)c1ccccc1	0	0	0	0
SMILES	Mtb MbtI inh	Polio RdRp inh	AID504770	Mtb MenB inh
CC(C)c1nc(=S)[nH][nH]1	87	84	0	0
NC(=O)CCSc1n[nH]c(=S)s1	0	0	0	0
CSc1nsc(SC)c1NC(=O)OCCc1ccccn1	-	-	0	-
CCOC(=O)Cn1cnc2sc(C(=O)OCC)c(C)c2c1=O	0	0	0	48
CC1=CC(C)(C)N=C(Nc2nc(C)c3cc(C)cc(C)c3n2)N1	-	76.0	0	0
CC1=NNC(=O)C1C(c1cccc(F)c1)C(C#N)C#N (stereo not drawn)	0	0	0	0
CSC1=NC(C)(C)Cc2c(C)cccc21	-	90	0	0
COC(=O)c1c(NC(=O)COc2ccc(C(C)C)cc2)sc2c1CCCC2	-	0	-	-
CC(C)Cn1cc(NC(=O)N2CCN(c3cccc(Cl)c3)CC2)c2ccccc2c1=O	-	0	-	-
O=C1CN=C(Nc2ccccc2Cl)N1Cc1ccccc1	0	0	0	0
CCS(=O)(=O)c1ccc2oc(SCC(=O)NCc3ccccc3)nc2c1	0	0	0	0
O=C(CCCOc1ccccc1)Nc1ccccc1	0	-	0	0
NN=C(c1ccccc1)c1ccccc1	0	0	0	0
NC(=O)CSc1ccc(-c2ccccc2)nn1	0	0	0	0
COc1cccc(NC(=O)c2ccc(OC(=S)N3CCC(C)CC3)cc2)c1	-	0	-2.8	0
CC(C)(C)c1[nH]oc(=O)c1N=O	0	-	-7.3	-
CC(C)(C)c1cc(C(=O)NCc2ccco2)n(Cc2ccc(F)cc2)n1	-	0	0	0
CC(C)N(CC(=O)c1cccs1)Cc1ccccc1	100	0	0	0
CCn1nc(N)c2c(O)[nH]c(=O)cc21	0	40	0	0
CSc1s[nH]c(=O)c1C#N	-	86.0	0	0
CC(=O)Nc1ccc(N=NN2CCCCC2)cc1	0	0	-2.5	0
CSC1=C(C#N)C2(CCCC2)C(C#N)C(=O)N1 (stereo not drawn)	0	0	0	-
